# Assay results taken from PubChem BioAssay (EPA / NIEHS).
# Records with an inconclusive call do not appear. The source made the active and inactive calls. The calls were made as follows, unless noted: active = hit-call score of the fitted dose curve at least 0.9, where 1 is the maximum; inconclusive = response in the unintended direction; inactive = score below 0.9.
# Experiments:
# [1] = tested on: Sodium/Iodide Symporter (NIS), SLC5A5 (gene 6528); assay: CPHEA_Stoker_NIS_Inhibition_RAIU: CPHEA's Radioactive Iodide Uptake (RAIU) Assay for Sodium/Iodide Symporter (NIS) Inhibition, Stoker and Laws Labs (AID 2283841)
# Outline: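 Iodide uptake read as CPM of intracellular 125I (final 329 pM) after 2 h room-temperature exposure in HEPES-buffered HBSS, pH 7.4. Human NIS-expressing HEK293T cells; six concentrations 0.001–100 uM, 0.5% DMSO, normalised to DMSO wells.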
# [2] = biological target: GAL4 Transcription Factor (Internal Marker), GAL4 (gene 855828) (UniProt P04386); assay: ATG_GAL4_XSP2: Attagene TRANS-FACTORIAL Multi-Species (XSP2) HepG2 Assay for GAL4 Transcription Factor (Internal Marker) (AID 2283814);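 also: GAL4 reporter mRNA background control in MRTU transfected cells not a receptor target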
# Outline: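 Background-control readout: gain-of-signal fitted against DMSO. After 24 h exposure of transfected HepG2 (MRTU, GAL4-UAS reporters; 3 nM 6-alpha-fluorotestosterone, 1.5 nM norgestrel present), transcripts quantified by RT-PCR and capillary electrophoresis fluorescence.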
# [3] = biological target: zebrafish Estrogen Receptor (ER1), esr1 (gene 259252) (UniProt P57717); assay: ATG_zfER1_XSP2: Attagene TRANS-FACTORIAL Multi-Species (XSP2) HepG2 Assay for zebrafish Estrogen Receptor (ER1) (AID 2283816)
# Outline: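 After 24 h compound exposure, RNA from transfected HepG2 cells was reverse-transcribed and reporter transcripts resolved by capillary electrophoresis. The TRANS format reads exogenous zebrafish ER1-Gal4 chimera activity on GAL4-UAS elements; gain of signal against DMSO.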
# [4] = biological target: chicken Estrogen Receptor (ERa), ESR1 (gene 396099) (UniProt P06212); assay: ATG_chERa_XSP2: Attagene TRANS-FACTORIAL Multi-Species (XSP2) HepG2 Assay for chicken Estrogen Receptor (ERa) (AID 2283817);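 also: actives raise reporter signal above DMSO so AC50 reflects ER activation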
# Outline: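 Reporter mRNA induction read by RT-PCR, fluorescent labelling and capillary electrophoresis after 24 h exposure; positive-direction fit against DMSO baseline. HepG2 cells transfected with multiplexed GAL4-UAS units including chicken ERa chimera; medium contained 3 nM 6-alpha-fluorotestosterone plus 1.5 nM norgestrel.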
# [5] = tested on: zebrafish Estrogen Receptor (ER2a), gene 317734; assay: ATG_zfER2a_XSP2: Attagene TRANS-FACTORIAL Multi-Species (XSP2) HepG2 Assay for zebrafish Estrogen Receptor (ER2a) (AID 2283818);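 also: hits raise reporter mRNA so AC50 reflects activation of zebrafish ER2a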
# Outline: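 Multiplexed trans-reporter readout: RT-PCR then capillary electrophoresis of reporter transcripts after 24 h compound treatment. Human HepG2 carries transfected zebrafish ER2a-Gal4 chimera; 3 nM 6-alpha-fluorotestosterone plus 1.5 nM norgestrel present. Induction scored against DMSO.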
# [6] = tested on: chicken Androgen Receptor (AR), gene 422165; assay: ATG_chAR_XSP2: Attagene TRANS-FACTORIAL Multi-Species (XSP2) HepG2 Assay for chicken Androgen Receptor (AR) (AID 2283819);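 also: hits raise reporter mRNA above DMSO so potency is for activation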
# Outline: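 Readout is reporter mRNA induction via RT-PCR/capillary electrophoresis after 24 h chemical exposure, positive direction relative to DMSO. Transiently transfected HepG2 express chimeric chicken AR–GAL4; AR stimulated by 3 nM 6-alpha-fluorotestosterone and 1.5 nM norgestrel.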
# [7] = tested on: frog Estrogen Receptor (ER), gene 398734; assay: ATG_frER1_XSP2: Attagene TRANS-FACTORIAL Multi-Species (XSP2) HepG2 Assay for frog Estrogen Receptor (ER) (AID 2283821);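 also: hits raise reporter mRNA above DMSO baseline so potency means agonist or activator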
# Outline: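 HepG2 cells transiently transfected with multiplexed GAL4-UAS reporter units expressing chimeric NR-Gal4 proteins (TRANS format) were dosed for 24 h. Reporter mRNA was quantified by RT-PCR, FAM primer extension, HpaI digestion and capillary electrophoresis; gain of signal relative to DMSO.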
# [8] = tested on: zebrafish Estrogen Receptor (ER2b), gene 317733; assay: ATG_zfER2b_XSP2: Attagene TRANS-FACTORIAL Multi-Species (XSP2) HepG2 Assay for zebrafish Estrogen Receptor (ER2b) (AID 2283823);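 also: fitted upward as reporter gain over DMSO so potency reflects activation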
# Outline: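 Transfect HepG2 with GAL4-UAS reporter constructs; dose chemicals, 24 h; isolate RNA, RT-PCR, FAM-label, HpaI digest; capillary electrophoresis. Gain-of-signal vs DMSO.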
# [9] = tested on: frog Androgen Receptor (AR), gene 399456; assay: ATG_frAR_XSP2: Attagene TRANS-FACTORIAL Multi-Species (XSP2) HepG2 Assay for frog Androgen Receptor (AR) (AID 2283824);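 also: reporter mRNA from GAL4-UAS units driven by Xenopus AR-Gal4 chimera; actives raise reporter signal above DMSO so AC50 reflects agonist-like induction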
# Outline: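 Reporter transcript induction, read by RT-PCR with fluorescent capillary electrophoresis, in human liver HepG2 cells carrying an exogenous Xenopus AR-Gal4 fusion and GAL4-driven reporters; chemical exposure 24 hours, activity scored upward against DMSO controls.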
# [10] = biological target: Estrogen receptor (Homo sapiens) (UniProt P03372); assay: ATG_hERa_XSP2: Attagene TRANS-FACTORIAL Multi-Species (XSP2) HepG2 Assay for human Estrogen Receptor (ERa) (AID 2283827)
# Outline: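 Trans-activation of exogenous human ERa-Gal4 chimera read in HepG2 as reporter transcript after 24 h exposure; medium included 3 nM 6-alpha-fluorotestosterone and 1.5 nM norgestrel. Quantified by RT-PCR with capillary electrophoresis, positive-direction fitting against DMSO.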
# [11] = tested on: frog Estrogen Receptor (ER2), gene 100174814; assay: ATG_frER2_XSP2: Attagene TRANS-FACTORIAL Multi-Species (XSP2) HepG2 Assay for frog Estrogen Receptor (ER2) (AID 2283828)
# Outline: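 Read-out: reporter transcript levels by RT-PCR with 6-FAM primer extension, HpaI digestion and capillary electrophoresis, scored as induction over DMSO control. Transfected HepG2 carrying Xenopus ER2–GAL4 chimera; compounds incubated 24 h.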
# [12] = biological target: Peroxisome proliferator-activated receptor gamma (Homo sapiens) (UniProt P37231); assay: ATG_hPPARg_XSP2: Attagene TRANS-FACTORIAL Multi-Species (XSP2) HepG2 Assay for human Peroxisome Proliferator-activated Receptor gamma (PPARg) (AID 2283829);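 also: actives raise reporter mRNA above DMSO so AC50 reflects PPARg activation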
# Outline: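 Transient MRTU transfection, HepG2; TRANS format (exogenous NR-Gal4 chimeras). 24 h chemical exposure with 3 nM 6-alpha-fluorotestosterone and 1.5 nM norgestrel present. Readout: reporter mRNA via RT-PCR/CE fluorescence, up-direction vs DMSO.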
# [13] = biological target: Nuclear receptor subfamily 1 group I member 2 (Mus musculus) (UniProt O54915); assay: ATG_mPXR_XSP2: Attagene TRANS-FACTORIAL Multi-Species (XSP1) HepG2 Assay for mouse Pregnane X Receptor (PXR) (AID 2283831)
# Outline: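 Transient HepG2 transfection, multiplexed GAL4-UAS reporters, NR-GAL4 chimeras. 24 h compound exposure. Readout: reporter mRNA, RT-PCR, fluorescent capillary electrophoresis; positive direction vs DMSO baseline.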
# [14] = biological target: zebrafish Thyroid Hormone Receptor alpha (TRa), thraa (gene 30670) (UniProt Q98867); assay: ATG_zfTRa_XSP2: Attagene TRANS-FACTORIAL Multi-Species (XSP1) HepG2 Assay for zebrafish Thyroid Hormone Receptor alpha (TRa) (AID 2283832);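 also: actives raise zebrafish TRa-Gal4 reporter transcript above DMSO baseline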
# Outline: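 Chimeric zebrafish TRa-Gal4 activity read in transfected human HepG2 as GAL4-UAS reporter transcripts, 24 h post-dose, via RT-PCR with labeled primer extension and capillary electrophoresis. Medium also carries 3 nM 6-alpha-fluorotestosterone and 1.5 nM norgestrel; DMSO baseline.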
# [15] = ATG_M_61_XSP2: Attagene TRANS-FACTORIAL Multi-Species (XSP2) HepG2 Assay for M61 Transcription Factor (Internal Marker) (AID 2283835; active = hit-call score of the fitted dose curve at least 0.9, where 1 is the maximum; inactive = score below 0.9;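 also: active means a rise in signal above the DMSO baseline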)
# Outline: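 Internal background marker, read as RT-PCR/capillary-electrophoresis reporter mRNA 24 h post-dose in transiently transfected HepG2 cells. Androgen receptor stimulated with 3 nM 6-alpha-fluorotestosterone plus 1.5 nM norgestrel; gain of signal versus DMSO analysed.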
# [16] = biological target: zebrafish Thyroid Hormone Receptor beta (TRb), thrb (gene 30607) (UniProt Q9PVE4); assay: ATG_zfTRb_XSP2: Attagene TRANS-FACTORIAL Multi-Species (XSP1) HepG2 Assay for zebrafish Thyroid Hormone Receptor beta (TRb) (AID 2283836)
# Outline: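 Reporter transcripts measured by RT-PCR, 6-FAM labelling, HpaI digestion and capillary electrophoresis after 24 h chemical exposure. Human HepG2 cells carry an exogenous zebrafish TRb-GAL4 chimera; medium included 3 nM 6-alpha-fluorotestosterone plus 1.5 nM norgestrel.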
# [17] = biological target: human Thyroid hormone Receptor alpha (TRa), THRA (gene 7067) (UniProt P10827); assay: ATG_hTRa_XSP2: Attagene TRANS-FACTORIAL Multi-Species (XSP2) HepG2 Assay for human Thyroid hormone Receptor alpha (TRa) (AID 2283838)
# Outline: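 Reporter transcripts were read by RT-PCR with fluorescent primer extension, HpaI digestion and capillary electrophoresis. These came from HepG2 cells carrying multiplexed TRa-Gal4 TRANS constructs, harvested 24 hours after dosing. The medium also held 6-alpha-fluorotestosterone (3 nM) and norgestrel (1.5 nM), and increases were fitted against DMSO.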
# zebrafish Thyroid Hormone Receptor alpha (TRa), thraa (gene 30670), sequence (Q98867 whole entry, looked up, the tested form may be a part): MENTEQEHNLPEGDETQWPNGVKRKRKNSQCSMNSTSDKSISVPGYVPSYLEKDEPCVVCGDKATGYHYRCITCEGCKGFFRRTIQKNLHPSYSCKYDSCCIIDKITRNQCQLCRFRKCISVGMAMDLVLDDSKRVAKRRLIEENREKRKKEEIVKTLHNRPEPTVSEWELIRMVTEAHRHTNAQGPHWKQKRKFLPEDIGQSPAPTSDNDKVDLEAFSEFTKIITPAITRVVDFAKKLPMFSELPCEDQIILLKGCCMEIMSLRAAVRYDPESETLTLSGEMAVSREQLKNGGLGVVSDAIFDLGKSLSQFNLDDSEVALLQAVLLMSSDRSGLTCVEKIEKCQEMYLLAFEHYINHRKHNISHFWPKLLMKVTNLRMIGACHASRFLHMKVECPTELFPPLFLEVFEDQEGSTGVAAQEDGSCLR
# zebrafish Estrogen Receptor (ER1), esr1 (gene 259252), sequence (P57717 whole entry, looked up, the tested form may be a part): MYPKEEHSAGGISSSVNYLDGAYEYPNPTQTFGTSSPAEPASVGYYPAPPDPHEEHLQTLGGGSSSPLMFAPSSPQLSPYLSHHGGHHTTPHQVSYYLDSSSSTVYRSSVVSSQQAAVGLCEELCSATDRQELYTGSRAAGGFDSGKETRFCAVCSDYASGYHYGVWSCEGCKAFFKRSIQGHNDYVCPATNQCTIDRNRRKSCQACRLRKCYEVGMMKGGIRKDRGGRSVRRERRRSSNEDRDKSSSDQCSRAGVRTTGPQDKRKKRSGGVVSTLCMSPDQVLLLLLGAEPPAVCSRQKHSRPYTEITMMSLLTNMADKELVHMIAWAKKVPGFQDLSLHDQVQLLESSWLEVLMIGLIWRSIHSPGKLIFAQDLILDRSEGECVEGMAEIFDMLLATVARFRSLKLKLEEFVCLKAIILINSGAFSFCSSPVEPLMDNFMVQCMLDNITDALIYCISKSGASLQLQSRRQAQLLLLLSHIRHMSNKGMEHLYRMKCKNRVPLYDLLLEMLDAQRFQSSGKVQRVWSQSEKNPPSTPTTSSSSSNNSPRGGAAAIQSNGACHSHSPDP
# Peroxisome proliferator-activated receptor gamma (Homo sapiens), sequence (P37231 whole entry, looked up, the tested form may be a part): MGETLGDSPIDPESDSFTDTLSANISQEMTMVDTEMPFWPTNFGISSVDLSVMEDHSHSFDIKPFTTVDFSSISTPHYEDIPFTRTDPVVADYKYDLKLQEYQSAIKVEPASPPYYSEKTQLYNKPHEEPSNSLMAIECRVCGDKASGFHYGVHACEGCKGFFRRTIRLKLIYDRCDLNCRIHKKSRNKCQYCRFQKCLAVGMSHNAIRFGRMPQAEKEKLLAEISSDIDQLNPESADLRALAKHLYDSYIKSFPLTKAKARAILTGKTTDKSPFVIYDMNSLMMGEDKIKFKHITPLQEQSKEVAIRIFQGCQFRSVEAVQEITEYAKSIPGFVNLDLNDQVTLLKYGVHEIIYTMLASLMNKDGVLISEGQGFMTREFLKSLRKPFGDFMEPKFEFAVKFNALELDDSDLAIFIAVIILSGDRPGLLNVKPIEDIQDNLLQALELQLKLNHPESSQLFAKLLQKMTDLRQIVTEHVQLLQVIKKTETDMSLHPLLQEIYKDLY
# GAL4 Transcription Factor (Internal Marker), GAL4 (gene 855828), sequence (P04386 whole entry, looked up, the tested form may be a part): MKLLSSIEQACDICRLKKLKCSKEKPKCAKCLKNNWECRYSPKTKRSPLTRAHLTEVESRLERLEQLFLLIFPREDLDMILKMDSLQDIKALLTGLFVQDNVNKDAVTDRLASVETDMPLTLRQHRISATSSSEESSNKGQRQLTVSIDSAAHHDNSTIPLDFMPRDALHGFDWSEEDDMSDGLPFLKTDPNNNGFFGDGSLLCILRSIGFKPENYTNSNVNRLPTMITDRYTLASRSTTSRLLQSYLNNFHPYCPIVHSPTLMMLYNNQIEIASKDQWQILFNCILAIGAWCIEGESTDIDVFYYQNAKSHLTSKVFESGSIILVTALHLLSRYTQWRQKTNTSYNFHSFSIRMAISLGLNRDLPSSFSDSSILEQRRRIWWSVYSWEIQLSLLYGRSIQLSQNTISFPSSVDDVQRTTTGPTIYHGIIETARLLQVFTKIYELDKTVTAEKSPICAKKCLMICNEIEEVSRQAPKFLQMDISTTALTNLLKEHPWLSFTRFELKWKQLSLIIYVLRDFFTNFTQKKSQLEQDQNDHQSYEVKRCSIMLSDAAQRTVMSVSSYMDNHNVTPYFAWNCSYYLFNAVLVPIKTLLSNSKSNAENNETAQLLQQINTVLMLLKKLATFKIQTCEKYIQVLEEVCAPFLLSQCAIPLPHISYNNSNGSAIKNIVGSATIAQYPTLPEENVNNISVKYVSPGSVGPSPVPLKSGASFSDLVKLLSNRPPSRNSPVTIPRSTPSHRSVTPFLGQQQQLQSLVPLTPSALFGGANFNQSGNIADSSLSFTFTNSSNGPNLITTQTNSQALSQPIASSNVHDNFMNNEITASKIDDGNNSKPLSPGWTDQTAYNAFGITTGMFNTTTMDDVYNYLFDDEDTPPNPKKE
# Nuclear receptor subfamily 1 group I member 2 (Mus musculus), sequence (O54915 whole entry, looked up, the tested form may be a part): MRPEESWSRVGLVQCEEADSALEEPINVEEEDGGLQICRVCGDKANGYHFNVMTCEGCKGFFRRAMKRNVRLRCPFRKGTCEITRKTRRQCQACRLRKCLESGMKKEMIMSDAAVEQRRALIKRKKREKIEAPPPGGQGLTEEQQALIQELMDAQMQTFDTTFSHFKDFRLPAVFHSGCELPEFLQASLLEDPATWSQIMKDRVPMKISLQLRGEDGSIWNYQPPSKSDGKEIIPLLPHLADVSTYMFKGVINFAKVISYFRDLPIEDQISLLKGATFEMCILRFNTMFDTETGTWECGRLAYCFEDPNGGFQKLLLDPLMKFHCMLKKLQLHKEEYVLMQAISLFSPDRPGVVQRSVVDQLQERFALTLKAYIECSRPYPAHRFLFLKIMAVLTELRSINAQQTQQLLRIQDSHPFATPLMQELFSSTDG
# Estrogen receptor (Homo sapiens), sequence (P03372 whole entry, looked up, the tested form may be a part): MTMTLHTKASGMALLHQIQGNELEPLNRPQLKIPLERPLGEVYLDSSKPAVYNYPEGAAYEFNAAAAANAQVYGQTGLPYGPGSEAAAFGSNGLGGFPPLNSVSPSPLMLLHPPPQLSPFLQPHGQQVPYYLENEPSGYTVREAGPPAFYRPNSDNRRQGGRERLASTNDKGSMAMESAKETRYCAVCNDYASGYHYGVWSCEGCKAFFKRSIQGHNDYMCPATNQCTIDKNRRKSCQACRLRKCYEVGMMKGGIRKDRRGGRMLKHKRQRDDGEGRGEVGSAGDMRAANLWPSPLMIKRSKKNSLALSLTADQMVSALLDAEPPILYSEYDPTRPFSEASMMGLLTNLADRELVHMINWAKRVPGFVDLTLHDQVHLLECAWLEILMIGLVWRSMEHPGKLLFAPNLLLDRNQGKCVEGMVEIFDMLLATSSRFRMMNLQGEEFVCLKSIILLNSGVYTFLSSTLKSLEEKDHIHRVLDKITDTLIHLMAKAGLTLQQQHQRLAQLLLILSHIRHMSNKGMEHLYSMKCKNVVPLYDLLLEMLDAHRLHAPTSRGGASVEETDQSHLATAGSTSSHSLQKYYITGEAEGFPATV
# chicken Estrogen Receptor (ERa), ESR1 (gene 396099), sequence (P06212 whole entry, looked up, the tested form may be a part): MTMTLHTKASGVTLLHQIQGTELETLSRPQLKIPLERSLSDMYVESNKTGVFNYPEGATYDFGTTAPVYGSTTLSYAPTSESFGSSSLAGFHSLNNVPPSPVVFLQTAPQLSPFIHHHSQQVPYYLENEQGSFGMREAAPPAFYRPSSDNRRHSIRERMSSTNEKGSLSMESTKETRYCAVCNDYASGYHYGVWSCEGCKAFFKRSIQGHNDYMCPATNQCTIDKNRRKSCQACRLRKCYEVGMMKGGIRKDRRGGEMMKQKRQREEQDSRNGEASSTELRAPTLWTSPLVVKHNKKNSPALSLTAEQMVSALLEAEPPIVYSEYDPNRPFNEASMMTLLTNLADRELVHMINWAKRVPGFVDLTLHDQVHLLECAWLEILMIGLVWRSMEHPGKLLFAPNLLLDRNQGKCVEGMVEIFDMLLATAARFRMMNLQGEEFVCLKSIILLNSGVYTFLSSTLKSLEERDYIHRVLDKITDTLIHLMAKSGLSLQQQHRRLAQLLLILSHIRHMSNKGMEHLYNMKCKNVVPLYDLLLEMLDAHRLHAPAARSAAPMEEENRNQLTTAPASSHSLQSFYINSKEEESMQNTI
# zebrafish Thyroid Hormone Receptor beta (TRb), thrb (gene 30607), sequence (Q9PVE4 whole entry, looked up, the tested form may be a part): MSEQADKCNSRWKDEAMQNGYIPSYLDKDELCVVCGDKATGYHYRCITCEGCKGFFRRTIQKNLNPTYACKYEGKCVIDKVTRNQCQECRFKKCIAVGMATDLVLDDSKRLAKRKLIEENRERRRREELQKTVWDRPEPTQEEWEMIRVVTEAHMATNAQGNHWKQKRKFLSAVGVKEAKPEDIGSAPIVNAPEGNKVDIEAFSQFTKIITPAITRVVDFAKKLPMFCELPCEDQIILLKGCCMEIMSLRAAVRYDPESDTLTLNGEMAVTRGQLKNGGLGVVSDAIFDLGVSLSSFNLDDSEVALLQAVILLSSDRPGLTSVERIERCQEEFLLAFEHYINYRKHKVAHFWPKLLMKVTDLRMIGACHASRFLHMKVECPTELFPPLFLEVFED
# human Thyroid hormone Receptor alpha (TRa), THRA (gene 7067), sequence (P10827 whole entry, looked up, the tested form may be a part): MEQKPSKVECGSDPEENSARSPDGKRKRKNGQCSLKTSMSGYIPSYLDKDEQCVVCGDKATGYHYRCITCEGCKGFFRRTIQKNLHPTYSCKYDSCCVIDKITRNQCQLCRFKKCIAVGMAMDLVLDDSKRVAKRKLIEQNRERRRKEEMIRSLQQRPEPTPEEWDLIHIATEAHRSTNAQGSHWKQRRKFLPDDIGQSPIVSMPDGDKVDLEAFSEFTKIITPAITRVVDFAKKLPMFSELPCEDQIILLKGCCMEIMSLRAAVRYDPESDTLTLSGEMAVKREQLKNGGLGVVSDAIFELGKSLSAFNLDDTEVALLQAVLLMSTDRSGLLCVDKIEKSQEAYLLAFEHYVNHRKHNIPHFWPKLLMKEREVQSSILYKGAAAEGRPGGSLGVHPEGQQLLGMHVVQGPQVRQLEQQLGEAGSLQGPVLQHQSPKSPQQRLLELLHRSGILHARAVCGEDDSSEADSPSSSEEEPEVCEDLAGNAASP
smiles,measurement,setting,value
C=CC(=O)OCCC(F)(F)C(F)(F)C(F)(F)C(F)(F)F,outcome,[1],inactive
O=C1C=CC(=O)N1c1ccccc1,AC50,[1],9.92 µM (active)
CCCCCCCCn1sc(Cl)c(Cl)c1=O,AC50,[1],9.92 µM (active)
O=C(F)C1(F)C(F)(F)C(F)(F)C(F)(F)C(F)(F)C1(F)F,outcome,[1],inactive
OCC(O)CC(F)(F)C(F)(F)C(F)(F)C(F)(F)C(F)(F)C(F)(F)C(F)(F)C(F)(F)F (stereo not drawn),outcome,[1],inactive
CCC(Cc1c(I)cc(I)c(N)c1I)C(=O)O (stereo not drawn),outcome,[1],inactive
O=S(=O)(Cl)C(F)(F)C(F)(F)C(F)(F)C(F)(F)C(F)(F)C(F)(F)C(F)(F)C(F)(F)F,AC50,[1],16.9 µM (active)
CC(C)Nc1ccc(NC(C)C)c2c1C(=O)c1ccccc1C2=O,outcome,[1],inactive
O=S(=O)(OCC(F)(F)F)C(F)(F)C(F)(F)C(F)(F)C(F)(F)F,outcome,[1],inactive
CCCCCCCCCCCCCC[P+](CCCC)(CCCC)CCCC,AC50,[1],9.92 µM (active)
O=C(c1ccccc1)c1ccc(O)cc1O,outcome,[2],inactive
same,AC50,[3],10 µM (active)
same,AC50,[4],2.77 µM (active)
same,AC50,[5],4.68 µM (active)
same,outcome,[6],inactive
same,AC50,[7],3.76 µM (active)
same,AC50,[8],5.04 µM (active)
same,outcome,[9],inactive
same,AC50,[10],2.31 µM (active)
same,AC50,[11],2.73 µM (active)
same,outcome,[12],inactive
same,outcome,[13],inactive
same,outcome,[14],inactive
same,outcome,[15],inactive
same,outcome,[16],inactive
same,outcome,[17],inactive
same,outcome,[1],inactive
OCC(F)(F)C(F)(F)C(F)(F)C(F)(F)C(F)(F)C(F)(F)C(F)(F)C(F)(F)CO,AC50,[1],18.3 µM (active)
